Laboratory results from PubChem BioAssay.
Calls of active or inactive are those of the source.

Columns and labels:
[1] = binders of probe aFSTL3 on microarray, primary screen, stem cell growth factor project, biochemical, small-molecule microarray, fluorescence 635/667 (AID 1064); conditions: higher = more signal;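 note: measures binding of the biotinylated anti-FSTL3 antibody to printed compounds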
[2] = binders from COS7 lysate, DM2A8 probe, primary screen, torsin A project, cell lysate, small-molecule microarray, fluorescence 635/667 (AID 1065); conditions: higher = more signal, COS7 lysate expressing mutant human TOR1A
[3] = binders of probe aFGF2 on microarray, primary screen, stem cell growth factor project, biochemical, small-molecule microarray, fluorescence 635/667 (AID 1067); conditions: higher = more signal;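 note: measures binding of biotinylated aFGF2 protein to printed compounds on slides; z-score merges feature fluorescence and signal-to-noise across triplicate slides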
[4] = binders of probe aFGF10 on microarray, primary screen, stem cell growth factor project, biochemical, small-molecule microarray, fluorescence 635/667 (AID 1071); conditions: higher = more signal;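 note: score merges 667 nm spot intensity and signal to noise from triplicate slides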
[5] = biological target: Neurogenic locus notch homolog protein 2 (Homo sapiens) (UniProt Q04721); assay: Notch2 binders on small-molecule microarrays, primary screen, biochemical, small-molecule microarray, 635 nm fluorescence, stem cell growth factors (AID 1073); conditions: Notch2 binding, higher = more signal
Sequence of Neurogenic locus notch homolog protein 2 (Homo sapiens) (Q04721 whole entry, looked up, canonical isoform): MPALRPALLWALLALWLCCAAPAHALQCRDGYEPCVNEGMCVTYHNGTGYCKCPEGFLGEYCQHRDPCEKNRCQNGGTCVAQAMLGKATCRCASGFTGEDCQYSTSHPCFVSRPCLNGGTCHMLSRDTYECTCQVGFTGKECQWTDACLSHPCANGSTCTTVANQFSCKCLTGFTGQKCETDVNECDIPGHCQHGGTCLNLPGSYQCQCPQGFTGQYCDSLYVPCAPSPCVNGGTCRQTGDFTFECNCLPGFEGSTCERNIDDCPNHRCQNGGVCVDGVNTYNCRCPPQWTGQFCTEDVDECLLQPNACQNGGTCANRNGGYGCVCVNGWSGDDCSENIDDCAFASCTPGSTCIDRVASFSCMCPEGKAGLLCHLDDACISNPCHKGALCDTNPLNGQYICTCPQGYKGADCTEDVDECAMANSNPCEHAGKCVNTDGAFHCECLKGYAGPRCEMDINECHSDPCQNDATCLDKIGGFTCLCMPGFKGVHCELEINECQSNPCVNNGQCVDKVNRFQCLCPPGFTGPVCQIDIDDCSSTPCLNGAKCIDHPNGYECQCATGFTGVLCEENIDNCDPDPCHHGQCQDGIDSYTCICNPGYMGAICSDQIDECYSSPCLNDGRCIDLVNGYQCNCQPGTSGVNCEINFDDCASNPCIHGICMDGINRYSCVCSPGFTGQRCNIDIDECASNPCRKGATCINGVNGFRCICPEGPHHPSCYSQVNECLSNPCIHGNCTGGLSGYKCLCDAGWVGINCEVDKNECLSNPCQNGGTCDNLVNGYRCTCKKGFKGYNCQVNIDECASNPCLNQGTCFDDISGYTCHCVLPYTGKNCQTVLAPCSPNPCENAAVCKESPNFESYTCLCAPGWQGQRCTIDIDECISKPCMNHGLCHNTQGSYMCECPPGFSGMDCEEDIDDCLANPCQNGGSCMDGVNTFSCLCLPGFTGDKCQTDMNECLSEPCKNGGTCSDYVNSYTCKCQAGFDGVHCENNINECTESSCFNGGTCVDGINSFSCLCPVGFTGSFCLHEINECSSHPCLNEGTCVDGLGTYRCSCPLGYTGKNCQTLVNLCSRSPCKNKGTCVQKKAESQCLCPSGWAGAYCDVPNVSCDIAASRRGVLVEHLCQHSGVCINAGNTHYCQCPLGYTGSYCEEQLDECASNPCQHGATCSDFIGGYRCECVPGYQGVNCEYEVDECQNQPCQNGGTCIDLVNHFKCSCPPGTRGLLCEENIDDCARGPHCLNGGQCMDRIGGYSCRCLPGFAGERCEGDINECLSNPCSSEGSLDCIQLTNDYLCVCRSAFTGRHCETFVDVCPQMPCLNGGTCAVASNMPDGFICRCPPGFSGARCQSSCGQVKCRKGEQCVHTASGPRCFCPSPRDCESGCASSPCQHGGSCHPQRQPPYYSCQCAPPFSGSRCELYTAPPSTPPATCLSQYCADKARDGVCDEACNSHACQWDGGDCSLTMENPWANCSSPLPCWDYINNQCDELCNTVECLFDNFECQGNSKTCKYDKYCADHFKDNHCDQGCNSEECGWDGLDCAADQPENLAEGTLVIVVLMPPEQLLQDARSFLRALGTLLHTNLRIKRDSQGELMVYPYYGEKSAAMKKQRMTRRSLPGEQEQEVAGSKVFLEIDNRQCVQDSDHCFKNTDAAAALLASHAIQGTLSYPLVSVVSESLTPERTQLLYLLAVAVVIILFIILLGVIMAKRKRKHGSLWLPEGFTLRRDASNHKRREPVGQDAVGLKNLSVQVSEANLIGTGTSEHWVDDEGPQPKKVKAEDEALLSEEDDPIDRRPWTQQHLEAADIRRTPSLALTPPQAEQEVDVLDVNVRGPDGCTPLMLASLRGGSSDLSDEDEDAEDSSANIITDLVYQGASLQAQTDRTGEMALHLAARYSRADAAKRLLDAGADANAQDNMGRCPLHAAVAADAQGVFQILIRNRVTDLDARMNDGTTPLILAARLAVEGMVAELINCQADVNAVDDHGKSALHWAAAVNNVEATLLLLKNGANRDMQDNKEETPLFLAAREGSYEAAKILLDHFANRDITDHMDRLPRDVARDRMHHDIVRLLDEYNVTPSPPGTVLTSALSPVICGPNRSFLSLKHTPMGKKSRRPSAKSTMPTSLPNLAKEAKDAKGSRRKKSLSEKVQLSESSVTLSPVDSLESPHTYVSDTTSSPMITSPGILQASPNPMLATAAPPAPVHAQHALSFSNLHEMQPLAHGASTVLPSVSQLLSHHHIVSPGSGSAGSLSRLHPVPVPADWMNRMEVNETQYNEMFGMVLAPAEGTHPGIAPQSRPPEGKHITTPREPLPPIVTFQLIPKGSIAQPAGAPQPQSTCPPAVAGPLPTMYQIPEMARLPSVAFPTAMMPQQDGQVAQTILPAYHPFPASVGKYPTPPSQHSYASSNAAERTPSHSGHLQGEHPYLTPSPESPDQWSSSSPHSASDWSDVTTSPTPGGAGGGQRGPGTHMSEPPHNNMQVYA

[6] = biological target: Pro-neuregulin-1, membrane-bound isoform (Homo sapiens) (UniProt Q02297); assay: NRG1 binders on small-molecule microarrays, primary screen, psychiatric disease protein project, biochemical, small-molecule microarray, fluorescence 635/667 (AID 1075); conditions: NRG1 binding, 635 nm fluorescence, higher = more signal;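 note: score combines 667 nm spot fluorescence with signal to noise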
[7] = test system: Neuregulin-1 EGF-like domain; assay: binders of neuregulin-1 EGF-like domain, primary screen, biochemical, small-molecule microarray, 635 nm fluorescence (AID 1081); conditions: small-molecule microarray binding, higher = more signal;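 note: binding of the protein to compounds printed on small-molecule microarray slides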
[8] = FRG1 promoter luciferase signal modulators, primary screen, FRG1 inhibition for FSHD, cell-based, C2C12 myotubes, firefly/Renilla luciferase, luminescence (AID 1084); conditions: higher = more signal, called active from +8 up or from −8 down
[9] = binders of probe aFST on microarray, primary screen, stem cell growth factor project, biochemical, small-molecule microarray, fluorescence 635/667 (AID 1086); conditions: higher = more signal;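 note: score merges 667 nm fluorescence with signal-to-noise of each printed compound spot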
[10] = binders of probe aHhip on microarray, primary screen, stem cell growth factor project, biochemical, small-molecule microarray, fluorescence 635/667 (AID 1087); conditions: higher = more signal;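 note: score merges spot fluorescence at 667nm with spot signal to noise ratio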
[11] = test system: PRMT1 (protein arginine N-methyltransferase 1); assay: PRMT1 binders on small-molecule microarrays, primary screen, biochemical, small-molecule microarray, 635 nm fluorescence (AID 1088); conditions: small-molecule microarray binding, higher = more signal;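 note: binding of Prmt1 protein to compounds spotted on small-molecule microarray slides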
[12] = yeast growth modulation, basal conditions, primary screen, YJM789 clinical isolate, OD600, 24 h (AID 1089);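 note: growth of clinical yeast isolate S. cerevisiae YJM 789 seeded 1000 cells per well; test concentration not given here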; conditions: S. cerevisiae YJM789 growth, higher = more signal, called active from +8 up or from −8 down
[13] = fission yeast growth modulation, primary screen, strain 972, OD600, 24 h, no modulator (AID 1090);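 note: basal condition with compound alone and no growth modifier present; test concentration not given here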; conditions: S. pombe 972 growth, higher = more signal, called active from +8 up or from −8 down
[14] = S. cerevisiae growth modulation with rapamycin, primary screen, strain BY4716, OD600, 96 h (AID 1091); conditions: higher = more signal, called active from +8 up or from −8 down; note: test concentration not given here
[15] = biological target: Torsin-1A-interacting protein 2 (Homo sapiens) (UniProt Q8NFQ8); assay: LULL1 binders on small-molecule microarray, primary screen, cell lysate, human LULL1 lysate, 635/667 nm fluorescence (AID 1092); conditions: hLULL1 lysate binding, 635 nm fluorescence, higher = more signal;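 note: probe is lysate of COS7 cells overexpressing human LULL1; score merges per-feature 667 nm fluorescence with signal-to-noise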
[16] = E. coli growth modulation, two-sided OD650, primary screen, E. coli filamentation project, strain DRC41, 24 h (AID 1093); conditions: OD650, 24 h, higher = more signal, called active from +8 up or from −8 down;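 note: MC1000 strain lacking acrAB efflux and sulA so SOS filamentation is blocked; test concentration not given here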
[17] = small-molecule microarray binders of probe aLefty2, primary screen, biochemical, biotinylated probe, 635/667 nm fluorescence (AID 1094); conditions: higher = more signal;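 note: score merges spot fluorescence near 667 nm with spot signal-to-noise ratio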
[18] = test system: Noggin (protein binding on small-molecule microarray); assay: Noggin binders on small-molecule microarray, primary screen, biochemical, 635/667 nm fluorescence (AID 1095); conditions: 635 nm fluorescence, higher = more signal;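 note: score merges 667 nm feature fluorescence with signal to noise over triplicate slides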
[19] = biological target: Neurogenic locus notch homolog protein 3 (Homo sapiens) (UniProt Q9UM47); assay: NOTCH3 binders on small-molecule microarray, primary screen, biochemical, 635/667 nm fluorescence (AID 1096); conditions: NOTCH3 binding, 635 nm fluorescence, higher = more signal
Sequence of Neurogenic locus notch homolog protein 3 (Homo sapiens) (Q9UM47 whole entry, looked up): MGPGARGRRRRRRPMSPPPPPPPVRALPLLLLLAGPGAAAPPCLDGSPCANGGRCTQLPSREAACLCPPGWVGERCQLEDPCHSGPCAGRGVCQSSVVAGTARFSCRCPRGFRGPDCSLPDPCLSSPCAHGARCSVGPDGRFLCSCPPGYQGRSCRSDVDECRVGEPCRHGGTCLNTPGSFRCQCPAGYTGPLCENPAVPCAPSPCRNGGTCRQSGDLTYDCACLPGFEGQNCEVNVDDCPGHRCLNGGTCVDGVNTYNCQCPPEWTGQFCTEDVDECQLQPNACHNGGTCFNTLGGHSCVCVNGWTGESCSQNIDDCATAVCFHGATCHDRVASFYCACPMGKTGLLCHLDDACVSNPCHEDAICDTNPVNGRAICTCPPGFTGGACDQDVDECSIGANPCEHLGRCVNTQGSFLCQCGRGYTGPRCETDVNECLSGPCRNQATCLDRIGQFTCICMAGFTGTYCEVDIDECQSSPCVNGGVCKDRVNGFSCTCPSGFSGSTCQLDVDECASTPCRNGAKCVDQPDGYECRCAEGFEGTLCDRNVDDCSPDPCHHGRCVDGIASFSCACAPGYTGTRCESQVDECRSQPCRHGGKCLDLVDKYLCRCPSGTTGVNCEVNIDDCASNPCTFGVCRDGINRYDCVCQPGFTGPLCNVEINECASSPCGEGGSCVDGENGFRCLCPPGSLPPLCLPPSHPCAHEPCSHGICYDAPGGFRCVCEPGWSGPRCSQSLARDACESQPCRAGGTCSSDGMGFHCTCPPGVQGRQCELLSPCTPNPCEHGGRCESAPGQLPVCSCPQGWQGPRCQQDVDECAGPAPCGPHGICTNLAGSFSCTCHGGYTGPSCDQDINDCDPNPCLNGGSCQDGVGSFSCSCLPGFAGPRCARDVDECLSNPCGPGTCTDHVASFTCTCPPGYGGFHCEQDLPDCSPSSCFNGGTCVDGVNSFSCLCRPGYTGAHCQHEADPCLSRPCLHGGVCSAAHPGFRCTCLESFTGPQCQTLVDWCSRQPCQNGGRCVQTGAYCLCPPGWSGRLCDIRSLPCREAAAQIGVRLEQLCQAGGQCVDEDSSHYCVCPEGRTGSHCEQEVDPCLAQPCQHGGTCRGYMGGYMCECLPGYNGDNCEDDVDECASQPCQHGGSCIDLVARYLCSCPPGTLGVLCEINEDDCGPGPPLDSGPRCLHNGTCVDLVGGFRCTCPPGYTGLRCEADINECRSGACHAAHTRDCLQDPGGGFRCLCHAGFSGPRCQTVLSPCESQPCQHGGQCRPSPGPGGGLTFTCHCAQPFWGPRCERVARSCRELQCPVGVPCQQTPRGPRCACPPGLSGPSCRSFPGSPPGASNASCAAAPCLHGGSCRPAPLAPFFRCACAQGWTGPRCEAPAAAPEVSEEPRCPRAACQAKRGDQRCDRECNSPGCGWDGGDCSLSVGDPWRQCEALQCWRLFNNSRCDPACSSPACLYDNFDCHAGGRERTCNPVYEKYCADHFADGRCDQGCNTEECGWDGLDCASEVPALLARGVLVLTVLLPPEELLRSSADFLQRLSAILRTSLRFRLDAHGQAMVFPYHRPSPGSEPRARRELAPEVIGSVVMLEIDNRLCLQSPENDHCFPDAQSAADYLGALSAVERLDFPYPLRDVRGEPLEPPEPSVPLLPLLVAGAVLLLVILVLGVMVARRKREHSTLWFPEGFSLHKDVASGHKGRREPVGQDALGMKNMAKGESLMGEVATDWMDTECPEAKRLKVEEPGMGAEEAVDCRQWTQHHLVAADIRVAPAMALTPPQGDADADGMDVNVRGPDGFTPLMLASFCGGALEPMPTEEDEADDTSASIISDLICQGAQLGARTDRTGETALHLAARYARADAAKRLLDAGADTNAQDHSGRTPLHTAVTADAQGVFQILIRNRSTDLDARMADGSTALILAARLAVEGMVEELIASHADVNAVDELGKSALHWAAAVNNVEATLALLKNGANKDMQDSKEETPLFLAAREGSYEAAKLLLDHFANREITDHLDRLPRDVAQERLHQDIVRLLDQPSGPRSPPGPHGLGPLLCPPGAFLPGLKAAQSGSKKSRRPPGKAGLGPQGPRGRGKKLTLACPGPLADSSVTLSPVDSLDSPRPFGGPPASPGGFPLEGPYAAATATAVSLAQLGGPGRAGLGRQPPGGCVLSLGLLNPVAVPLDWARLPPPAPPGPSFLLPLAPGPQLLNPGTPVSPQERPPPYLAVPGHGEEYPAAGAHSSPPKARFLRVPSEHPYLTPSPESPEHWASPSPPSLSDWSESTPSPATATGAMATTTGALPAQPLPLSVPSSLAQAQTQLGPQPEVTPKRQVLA

[20] = small-molecule microarray binders of probe aEGFR, primary screen, biochemical, biotinylated probe, 635/667 nm fluorescence (AID 1097); conditions: higher = more signal;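 note: probe is a biotinylated anti-EGFR antibody binding compounds printed on slides; score combines fluorescence near 667 nm and signal to noise of each spot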

Row | Compound | composite z-score [1] | composite z-score [2] | composite z-score [3] | composite z-score [4] | composite z-score [5] | composite z-score [6] | composite z-score [7] | z-score [8] | composite z-score [9] | composite z-score [10] | composite z-score [11] | z-score [12] | z-score [13] | z-score [14] | composite z-score [15] | z-score [16] | composite z-score [17] | composite z-score [18] | composite z-score [19] | composite z-score [20]
1 | C=C(CCCC)/C(=C/C[C@H](OC(C)=O)c1ccc(OCCO)cc1)c1cc(C(=O)OC)ccc1OC | -0.321 | -0.137 | 0.0057 | 0.674 | -0.0254 | 1.04 | 1 | 8.65 (active) | -0.28 | -0.179 | 1.25 | 0.966 (inactive) | -0.628 (inactive) | -0.59 (inactive) | 2.36 | 0.54 (inactive) | -0.0238 | 0.917 | 0.563 | -0.115
2 | COc1ccc(CCNC(=O)[C@@]2(Cc3ccccc3I)c3ccccc3C(=O)N(Cc3ccccc3Cl)[C@H]2c2ccc(CO)cc2)cc1 | 0.696 | 0.348 | 0.189 | 0.0625 | 0.0077 | 1.8 | 1.22 | -3.44 (inactive) | 0.262 | 0.674 | 1.46 | -0.372 (inactive) | -0.645 (inactive) | -0.0387 (inactive) | 2.35 | -1.3 (inactive) | 0.23 | -0.383 | 0.0854 | 0.0284
3 | CO[C@H]1O[C@H](CO)[C@@H](OC(=O)Nc2ccc(C#N)cc2)[C@@H]2OC(=O)[C@H](Cc3cccc(Br)c3)C/C=C/C[C@@H](Cc3cccc(Br)c3)C(=O)O[C@@H]12 | -0.381 | -0.0617 | -0.0181 | 0.503 | 0.626 | 0.514 | 0.3 | -0.362 (inactive) | 0.572 | 0.195 | 1.24 | 0.471 (inactive) | 0.0261 (inactive) | 27.2 (active) | 1.26 | 0.27 (inactive) | 0.212 | 0.432 | 0.733 | 0.11
4 | COc1ccc(NC(=O)O[C@H]2[C@@H]3OC(=O)[C@H](Cc4cccc(Br)c4)C/C=C/C[C@@H](Cc4cccc(Br)c4)C(=O)O[C@H]3[C@@H](OC)O[C@@H]2CO)cc1 | 0.0355 | 1.4 | 0.0929 | 0.579 | 0.935 | 0.558 | 0.453 | 3.13 (inactive) | 0.421 | 0.285 | 1.06 | 0.337 (inactive) | 0.505 (inactive) | -0.127 (inactive) | 1.36 | 0.904 (inactive) | 0.123 | 0.331 | 0.656 | -0.067
5 | O=C1c2ccccc2[C@](Cc2ccccc2I)(C(=O)NC2CC2)[C@H](c2ccc(CO)cc2)N1Cc1ccccc1C(F)(F)F | -0.0446 | 0.338 | -0.0878 | 0.433 | -0.229 | 1.74 | 1.26 | -2.07 (inactive) | 0.11 | -0.0726 | 1.55 | -0.124 (inactive) | -0.684 (inactive) | 0.341 (inactive) | 2.76 | -1.8 (inactive) | -0.0817 | 0.894 | 1.06 | -0.139
6 | CCOC(=O)C1=CCC(c2ccco2)N(S(=O)(=O)c2ccc(C)cc2)C1 (stereo not given) | 0.632 | -0.0497 | 0.0061 | 0.864 | 1.62 | 1.46 | 0.791 | -2.47 (inactive) | 0.803 | 0.127 | 1.08 | -0.949 (inactive) | -0.0107 (inactive) | -0.013 (inactive) | 2.62 | 0.322 (inactive) | 0.18 | 0.637 | 1.08 | 0.0357
7 | COc1ccc([Si](C)(C)[C@H]2[C@H](CCO)O[C@@]3(C(=O)N(Cc4ccc(N5C(=O)c6ccccc6Oc6ccccc65)cc4)c4ccccc43)[C@@H]2C)cc1 | 0.603 | -0.352 | -0.081 | 0.251 | -0.389 | 0.0473 | 0.644 | -3.69 (inactive) | -0.601 | -0.284 | 0.263 | 2.1 (inactive) | -1.25 (inactive) | 22.7 (active) | 0.822 | 0.511 (inactive) | 0.0004 | -1.01 | -0.532 | 0.0125
8 | [N-]=[N+]=Nc1ccccc1C[C@]1(C(=O)O)N=C(c2ccc(OCCCO)cc2)O[C@H]1c1ccccc1 | 0.0867 | 0.444 | -0.0785 | 0.743 | 0.448 | 1.94 | 1.21 | -1.4 (inactive) | 0.834 | -0.199 | 1.34 | 3.9 (inactive) | 0.888 (inactive) | 0.712 (inactive) | 3.11 | 0.464 (inactive) | 0.0116 | -0.0597 | 0.703 | -0.0828
9 | CC(C)CNC(=O)[C@@]1(C)c2ccccc2C(=O)N(Cc2cc(C(F)(F)F)cc(C(F)(F)F)c2)[C@H]1c1ccc(CO)cc1 | 0.0317 | 0.0213 | -0.178 | -0.278 | -0.474 | -0.12 | 0.492 | -1.43 (inactive) | -0.635 | 0.0156 | 1.3 | -0.721 (inactive) | 0.4 (inactive) | -0.699 (inactive) | 1.16 | 0.497 (inactive) | 0.0481 | -0.558 | -0.966 | -0.1
10 | COC(=O)[C@@]1(Cc2ccc(F)cc2)[C@H]2c3cc(C(=O)N(C)C)n(Cc4ccc(O)c(OC)c4)c3C[C@H]2CN1C(=O)c1ccccc1 | 0.129 | 0.196 | 0.0398 | 0.531 | 1.35 | 1.26 | 0.786 | 2.98 (inactive) | 0.675 | 1.17 | 0.423 | 0.0973 (inactive) | -1.2 (inactive) | 0.485 (inactive) | 2.2 | 1.02 (inactive) | 0.0043 | 0.718 | 1.13 | 0.0977
